In the library only some 2.1% were active in any assay of this set; here they are far more common.
Wee1 degr inh – blocks degradation of human Wee1 kinase; P30291; HeLa Luc-Wee1K328M stability, luciferase luminescence; 100% = proteasome inhibitor MG132 effect; reporter increase, % at 5 µM; 1.2% of 220,000 active;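 active = activation above the mean of all tested compounds plus 3 SD, set per screening run, cut at about 8.8% in these data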;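 also: cells exposed to compound for 20 h before luminescence read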
Target sequence (P30291 whole entry K328M): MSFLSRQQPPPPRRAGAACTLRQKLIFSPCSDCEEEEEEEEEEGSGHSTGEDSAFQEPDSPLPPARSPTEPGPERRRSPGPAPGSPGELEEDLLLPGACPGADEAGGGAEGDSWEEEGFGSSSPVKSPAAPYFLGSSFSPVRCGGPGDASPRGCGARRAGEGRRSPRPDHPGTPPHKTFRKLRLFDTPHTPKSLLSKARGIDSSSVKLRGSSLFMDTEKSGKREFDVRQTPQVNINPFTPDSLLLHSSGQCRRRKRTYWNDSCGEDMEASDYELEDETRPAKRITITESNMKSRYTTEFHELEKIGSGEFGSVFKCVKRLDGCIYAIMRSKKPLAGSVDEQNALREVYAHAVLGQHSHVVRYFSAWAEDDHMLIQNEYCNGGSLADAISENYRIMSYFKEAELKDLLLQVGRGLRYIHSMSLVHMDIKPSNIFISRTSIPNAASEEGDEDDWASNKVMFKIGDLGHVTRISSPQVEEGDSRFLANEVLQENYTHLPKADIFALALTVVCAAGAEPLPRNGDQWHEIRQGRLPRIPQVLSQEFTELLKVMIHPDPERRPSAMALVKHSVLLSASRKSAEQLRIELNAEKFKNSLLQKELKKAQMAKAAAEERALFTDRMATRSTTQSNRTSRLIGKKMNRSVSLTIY
Platelet DG rel – modulates dense granule release in human platelets. human platelet-rich plasma, SFLLRN dense granule ATP release, luminescence. inhibition, %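 (compounds screened at 7.5 µM in platelet-rich plasma)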. 0.22% of 300,000 active;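 active = mean replicate score, as percent of positive control, at or above 50; inconclusive = mean below 50 but at least one replicate at or above 50; inactive = mean and every replicate below 50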
KLF5 inhibitor – inhibitors of KLF5 expression; DLD-1 KLF5 promoter-luciferase reporter, luminescence; inhibition, % at 5 µM; 0.23% of 290,000 active; AID 1700;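 active = inhibition above a per-plate limit of that plate's mean compound inhibition plus 3 SD, cut at about 60% in these data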;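 also: higher means less KLF5 promoter-driven luciferase light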
HIF activator – HIF pathway transcriptional activation. activation, % at 7.5 µM (by protocol). 0.32% of 300,000 active. U2OS HRE-luciferase reporter, luminescence; normalized: DMSO 0%, desferrioxamine 100%;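 active = mean activation of at least 10% of the iron chelator positive control signal, with at least half of replicates also reaching 10%; inconclusive = mean and replicate majority disagree about reaching 10%; inactive = mean and most replicates under 10%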
aSyn UTR inh – 5' untranslated region of α-synuclein, MLPCN primary screen; alpha-synuclein 5'UTR reporter, inhibitor activity; inhibition, % (tested at 7.5 µM); 0.82% of 300,000 active; AID 1813; in the data active = inhibition above about 60%; inconclusive = no clear call, values can overlap the other calls;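 also: H4 neuroglioblastoma cells stably carrying SNCA 5'UTR luciferase fusion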
A number is an active result; n = inactive; u = inconclusive; x = no result given.

SMILES | Wee1 degr inh | Platelet DG rel | KLF5 inhibitor | HIF activator | aSyn UTR inh
CC1CCN(C(=O)NC(=O)c2ccc(Cl)cc2)CC1 | x | n | n | n | n
CN1/C(=C/c2cccc[n+]2CCO)Sc2ccccc21 | x | n | n | n | n
C/C(=N\NC(=O)c1ccn(C)n1)c1cccc(NC(=O)c2ccc(C)s2)c1 | n | n | n | n | n
O=C(c1ccc(-c2ccccc2)cc1)c1ccccc1C(=O)N1CCOCC1 | n | n | n | n | n
COc1cc(CCC(=O)Nc2cc(Cl)ccc2N2CCN(C)CC2)cc(OC)c1OC | 9.2 | n | n | n | n
Cn1cc([N+](=O)[O-])c(C(=O)Nc2nc(-c3ccc(Cl)cc3)cs2)n1 | n | n | n | n | 62.8
CC(C)(C)C(=O)NC(=S)NNC(=O)c1sc2ccccc2c1Cl | n | n | n | n | 88.6
CC(=O)Nc1csc2ccccc12 | n | n | n | n | n
CC(=O)Nc1cccc(/C(C)=N/NC(=O)c2ccc(O)cc2)c1 | 10.1 | n | n | n | n
CCOc1cc(C(C(=O)NCC2CCCO2)N(C(=O)Cn2nnc3ccccc32)c2ccccc2OC)ccc1O (centres undefined) | x | n | n | n | n
COc1cc(SC)ccc1C(=O)Nc1ccc(Br)cn1 | n | n | n | n | 101
Cc1c(C(C)NC(=O)c2cc(COc3cccc4cnccc34)on2)cnn1C (centres undefined) | x | n | n | n | n
Cc1ccc(C)n1-n1c(C)nc2sc(-c3ccccc3)cc2c1=O | n | n | n | n | n
Cc1onc(-c2ccccc2)c1C(=O)Nc1ncc([N+](=O)[O-])s1 | x | n | n | n | n
OCC[C@@H]1C[C@H](O)[C@@H](O)[C@@]2(OCCc3ccccc32)O1 | x | n | n | n | n
CC(C)CCn1c(N2CCc3ccccc3C2)nc2c1c(=O)[nH]c(=O)n2C | n | n | n | n | n
COc1cc(/C=C/C(=O)c2ccc3c(c2)OCCO3)cc(Br)c1OCC(=O)N(C)C | x | n | n | 25 | n
Cc1ccc(C(=O)N(C)CC(=O)Nc2ccc(N3CCOCC3)cc2)s1 | x | n | x | n | n
Cc1ccc2nc(-c3ccccn3)[nH]c2c1 | x | 58.1 | n | n | n
O=C(COc1ccccc1)N/N=C/c1ccc(O[C@@H]2O[C@H](CO)[C@@H](O)[C@H](O)[C@H]2O)cc1 | 10.3 | n | n | n | n
O=C(NCc1cccnc1)c1ccc(S(=O)(=O)N2CCCCC2)cc1 | n | n | n | n | n
CN1CCN(C(=S)c2ccc(-c3cccc([N+](=O)[O-])c3)o2)CC1 | 10 | n | n | n | n
Cc1ccc(C)c(N2CCN(S(=O)(=O)c3ccc4c(c3)OCCO4)CC2)c1 | n | 57 | n | n | n
Cc1ccc(CNC(=O)COc2ccc(C)nc2[N+](=O)[O-])cc1 | n | n | n | n | n
CSc1ccccc1C(=O)NC1CCCC1 | 8.9 | n | n | n | n
SMILES | Wee1 degr inh | Platelet DG rel | KLF5 inhibitor | HIF activator | aSyn UTR inh
Cc1ccc(-c2cc(C(=O)NCCCN3CCOCC3)no2)cc1 | n | n | n | n | n
COc1cc(/C=C2\COC/C(=C\c3ccc(O)c(OC)c3)C2=O)ccc1O | n | n | n | n | 103
CCC(c1nnnn1Cc1ccc(OC)cc1)N(CCCO)Cc1cc2cc3c(cc2[nH]c1=O)OCO3 (centres undefined) | 9.2 | n | n | n | n
COC(=O)CC1C(=O)NCCN1C(=O)CSc1nc2ccccc2c(=O)n1CC(C)C (centres undefined) | n | n | n | n | n
Cc1cccc(/C(N)=N/OC(=O)COc2ccccc2Cl)c1 | 12.5 | x | n | x | x
COC(=O)CC1C(=O)NCCN1C(=O)CSc1nnc(Nc2ccc(C)cc2)s1 (centres undefined) | n | n | n | n | n
COc1cc(C2SCCS2)cc(Br)c1Oc1ncccc1[N+](=O)[O-] | 13 | n | n | n | n
CCN(CC)c1ccc2c(O)cc(=O)oc2c1 | n | n | n | n | n
CN1CCN(C(=O)c2ccc(OCCOc3ccccc3)cc2)CC1 | x | n | n | n | n
O=C(NCCS(=O)(=O)N1CCN(c2ccccc2F)CC1)C1CC(=O)N(c2ccc(F)cc2)C1 (centres undefined) | x | n | n | 456.1 | n
CCOC(=O)c1ccccc1NC(=O)Cn1c(=O)n(Cc2ccccc2)c(=O)c2c(C)c(C)sc21 | n | n | n | n | n
CCN(CC)c1ccc(C(=O)OCc2cc(=O)oc3cc(O)ccc23)cc1 | n | n | n | n | 117
Cc1ccc(NC(=O)CCNS(=O)(=O)c2ccc(Br)s2)cc1 | x | n | n | n | n
COc1ccc(-c2c(-c3cc(OC)c(OC)c(OC)c3)noc2C)cn1 | x | n | n | n | 76.5
COc1ccc(N2CCN(C3CCCN(S(=O)(=O)c4ccc(C)cc4C)C3)CC2)cc1 (centres undefined) | x | n | n | n | n
COc1cc(SC)ccc1C(=O)Nc1ccc(C)cc1 | n | n | n | n | n
CN(C)c1ccc2nc3ccc(=[N+](C)C)cc-3sc2c1 | n | n | n | n | n
COc1cc(-c2noc(C)c2C#Cc2ccc(N)cc2)cc(OC)c1OC | x | n | n | n | 87.8
COc1ccc(-n2cccc2/C=C2/NC(=O)N(c3cccc(Cl)c3)C2=O)cc1 | 8.9 | n | n | n | n
CCOc1cc(/C=N\NC(N)=O)cc(Br)c1OC(C)C | n | n | n | n | 61.8
CCCC(C)NC(=O)COc1ccc(Sc2ccc(OCC(=O)NC(C)CCC)cc2)cc1 (centres undefined) | n | n | n | n | n
CCCCCCCCNC(=O)CC(NS(=O)(=O)c1ccc(NC(C)=O)cc1)C(C)C (centres undefined) | n | n | n | x | n
Cc1cccc(N(CC(=O)N/N=C/c2ccc(C(=O)O)cc2)S(=O)(=O)c2ccccc2)c1C | x | n | x | n | n
COc1ccccc1N(CC(=O)N1CCN(c2ccc(F)cc2)CC1)S(=O)(=O)c1ccc(C)cc1 | x | n | n | n | n
Cc1cc(C)nc(NC(=O)CSc2ccccn2)n1 | 17 | n | n | n | n
SMILES | Wee1 degr inh | Platelet DG rel | KLF5 inhibitor | HIF activator | aSyn UTR inh
CS(=O)(=O)c1ccc(C(=O)N2CC(=O)Nc3ccccc32)cc1 | x | n | n | n | n
S=C(c1ccc(-c2ccccc2)cc1)N1CCOCC1 | x | n | n | n | 64
COc1ccc(CCC(=O)NCC23CC4CC(CC(C4)C2)C3)cc1 | x | n | n | n | n
Cc1ccc(CSCC(=O)Nc2ccc3c(c2)OCO3)cc1 | n | n | n | n | n
CC(C)NC(=S)N/N=C/c1c[nH]c2ccccc12 | 15.2 | n | n | n | n
CSc1nnc(CCNS(=O)(=O)c2ccccc2Br)n1C | x | n | n | n | n
CCS(=O)(=O)c1ccc(O)c(NC(=O)c2cc(OC)c(OC)c(OC)c2)c1 | n | n | n | n | n
O=C(NCCCN1CCOCC1)c1cc(-c2cccs2)on1 | n | n | n | 20.5 | n
CCN1CCCC1CNC(=O)c1ccc2c(c1)NC(=O)/C(=C\c1ccc(C)cc1)S2 (centres undefined) | x | n | n | n | 74
Cc1cccc(NC(=O)COC(=O)c2cc3ccccc3oc2=O)c1 | 8.9 | n | n | n | n
COc1ccc(-c2cc(C3CCNCC3)[nH]n2)cc1 | x | n | n | n | n
CCCCOC(=O)Nc1ccc(N2CCCCC2)cc1 | 9.1 | n | n | n | n
Cc1ccc(S(=O)(=O)Nc2cc(-c3ccc(Cl)cc3)nn2C)cc1 | n | n | n | 19 | n
